Source: PubChem BioAssay (EPA / NIEHS)
Active and inactive are the calls of the source. The calls were made as follows: active = hit-call score of the fitted dose curve at least 0.9, where 1 is the maximum; inactive = score below 0.9.

Experiments:
[1] = CEETOX_H295R_ESTRADIOL: CeeTox H295R High-throughput Steroidogenesis Assay for Estradiol (AID 2283440); details: actives raise or lower the signal;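 also: estradiol secreted into medium quantified by LC-MS/MS after dansyl derivatisation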
How it was run: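 Estradiol secreted into the medium was measured by tandem mass spectrometry after liquid-liquid extraction and dansylation. Human H295R cells had been forskolin-primed (10 uM, 48 h) before a 48 h chemical exposure with 0.1% DMSO.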

[2] = CEETOX_H295R_ESTRONE: CeeTox H295R High-throughput Steroidogenesis Assay for Estrone (AID 2283441); details: actives raise or lower the signal;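 also: estrone secreted into medium measured by LC-MS/MS after dansyl derivatization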
How it was run: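 H295R cells prestimulated 48 h with 10 uM forskolin, then exposed 48 h to chemicals in 0.1% DMSO final; estrone in medium extracted with MTBE, dansyl-derivatized, quantified by HPLC-MS/MS; bidirectional fitting versus DMSO, viability by MTT.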

[3] = CEETOX_H295R_PROG: CeeTox H295R High-throughput Steroidogenesis Assay for Progesterone (PROG) (AID 2283442); details: actives raise or lower the signal
How it was run: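 Steps: seed H295R cells and let them adhere overnight; prime 48 h with 10 uM forskolin; dose with compound in DMSO at 0.1% final for 48 h; extract medium steroids with MTBE; measure progesterone by LC-MS/MS. MTT viability was run in the same wells.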

[4] = read-out: Tumor necrosis factor receptor superfamily member 6 (Homo sapiens) (UniProt P25445); test: LTEA_HepaRG_FAS: Life Technologies and Expression Analysis (LTEA) Assay for Fas cell surface death receptor (FAS) using HepaRG (AID 2283447); details: mRNA level, 48 h; actives raise or lower the signal
How it was run: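 FAS transcript level was measured by TaqMan qRT-PCR against three housekeeping genes after 48 h chemical exposure. Cells were HepaRG, 0.5% DMSO vehicle, with a top concentration of 100 uM and half-log dilutions over eight points, in duplicate.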

[5] = read-out: Fatty acid synthase (Homo sapiens) (UniProt P49327); test: LTEA_HepaRG_FASN: Life Technologies and Expression Analysis (LTEA) Assay for Fatty Acid Synthase (FASN) using HepaRG (AID 2283448); details: mRNA level, 48 h; actives raise or lower the signal;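 as to AC50: differentiated human HepaRG liver cells in serum-free induction medium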
How it was run: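 Differentiated HepaRG cells in serum-free induction medium exposed 48 h in duplicate to eight half-log concentrations, top 100 uM, 0.5% DMSO. FASN mRNA by qRT-PCR normalised to ACTB, GAPDH, POLR2A; bidirectional fit versus DMSO.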

[6] = read-out: Cyclin D2 (CCND2), CCND2 (gene 894); test: LTEA_HepaRG_CCND2: Life Technologies and Expression Analysis (LTEA) Assay for Cyclin D2 (CCND2) using HepaRG (AID 2283449); details: mRNA level, 48 h; actives raise or lower the signal
How it was run: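 Read-out is CCND2 mRNA level measured by qRT-PCR in human HepaRG liver cells and normalised to three housekeeping genes. Chemicals were applied for 48 h at up to 100 uM, with gain or loss fitted relative to 0.5% DMSO.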

[7] = read-out: Cyclin Dependent Kinase Inhibitor 1A (CDKN1A), CDKN1A (gene 1026); test: LTEA_HepaRG_CDKN1A: Life Technologies and Expression Analysis (LTEA) Assay for Cyclin Dependent Kinase Inhibitor 1A (CDKN1A) using HepaRG (AID 2283450); details: mRNA level, 48 h; actives raise or lower the signal
How it was run: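 Read-out is CDKN1A mRNA by TaqMan qRT-PCR, normalized to three housekeeping genes and fitted in both directions against the DMSO baseline. Human HepaRG cells were treated 48 h with test chemicals up to 100 uM in half-log steps, 0.5% DMSO.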

[8] = read-out: Cyclin D1 (CCND1), CCND1 (gene 595); test: LTEA_HepaRG_CCND1: Life Technologies and Expression Analysis (LTEA) Assay for Cyclin D1 (CCND1) using HepaRG (AID 2283451); details: mRNA level, 48 h; actives raise or lower the signal
How it was run: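 HepaRG plated 48 h, medium switched to serum-free induction medium, chemicals added in duplicate (top 100 uM, half-log steps, 0.5% DMSO) for 48 h, cells lysed, RNA measured by TaqMan qRT-PCR.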

[9] = read-out: catalase (CAT), CAT (gene 847); test: LTEA_HepaRG_CAT: Life Technologies and Expression Analysis (LTEA) Assay for catalase (CAT) using HepaRG (AID 2283452); details: mRNA level, 48 h; actives raise or lower the signal;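 as to AC50: TaqMan qRT-PCR signal normalized to ACTB GAPDH and POLR2A housekeeping genes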
How it was run: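 Expression of CAT was quantified by TaqMan qRT-PCR with ACTB/GAPDH/POLR2A normalization after 48 h chemical exposure of HepaRG. Eight-point half-log series, top 100 uM, in 0.5% DMSO; gain or loss fitted against vehicle.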

[10] = read-out: flavin-containing dimethylaniline monooxygenases 3 (FMO3), FMO3 (gene 2328); test: LTEA_HepaRG_FMO3: Life Technologies and Expression Analysis (LTEA) Assay for flavin-containing dimethylaniline monooxygenases 3 (FMO3) using HepaRG (AID 2283453); details: mRNA level, 48 h; actives raise or lower the signal;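 as to AC50: differentiated human HepaRG liver cells in serum-free induction medium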
How it was run: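 Differentiated HepaRG cells in serum-free induction medium, exposed 48 h in duplicate to 8 half-log concentrations up to 100 uM in 0.5% DMSO. FMO3 mRNA by qRT-PCR, normalized to ACTB, GAPDH, POLR2A; bidirectional fit vs DMSO.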

[11] = read-out: CFLAR gene, CFLAR (gene 8837); test: LTEA_HepaRG_CFLAR: Life Technologies and Expression Analysis (LTEA) Assay for CFLAR gene using HepaRG (AID 2283455); details: mRNA level, 48 h; actives raise or lower the signal
How it was run: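 HepaRG, 48 h exposure, 8-pt conc-response (100 uM top, half-log), 0.5% DMSO vehicle, duplicates. CFLAR expression by qRT-PCR; ACTB/GAPDH/POLR2A normalization; gain or loss fit vs DMSO baseline.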

[12] = read-out: Forkhead box O1 (FOXO1), FOXO1 (gene 2308); test: LTEA_HepaRG_FOXO1: Life Technologies and Expression Analysis (LTEA) Assay for Forkhead box O1 (FOXO1) using HepaRG (AID 2283456); details: mRNA level, 48 h; actives raise or lower the signal
How it was run: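 Readout is FOXO1 transcript level by multiplexed qRT-PCR against three housekeeping genes, curve-fitted in both directions relative to 0.5% DMSO vehicle. Human HepaRG cultures received chemicals for 48 h, up to 100 uM in half-log steps.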

[13] = read-out: growth arrest and DNA damage 45 (GADD45A), GADD45A (gene 1647); test: LTEA_HepaRG_GADD45A: Life Technologies and Expression Analysis (LTEA) Assay for growth arrest and DNA damage 45 (GADD45A) using HepaRG (AID 2283458); details: mRNA level, 48 h; actives raise or lower the signal
How it was run: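 Differentiated HepaRG cells exposed 48 h in serum-free induction medium to 8 concentrations, top 100 uM in half-log steps, 0.5% DMSO. GADD45A mRNA quantified by qRT-PCR, normalized to ACTB, GAPDH and POLR2A; bidirectional fit versus DMSO.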

[14] = read-out: Forkhead box O3 (FOXO3), FOXO3 (gene 2309); test: LTEA_HepaRG_FOXO3: Life Technologies and Expression Analysis (LTEA) Assay for Forkhead box O3 (FOXO3) using HepaRG (AID 2283459); details: mRNA level, 48 h; actives raise or lower the signal
How it was run: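 HepaRG, 48 h post-dose; 8 conc., half-log from 100 uM, 0.5% DMSO, duplicates; serum-free induction medium. Readout: FOXO3 mRNA, TaqMan qRT-PCR, housekeeping-normalized. Bidirectional curve fit vs DMSO baseline.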

[15] = read-out: ABC Transporter (ABCB1), ABCB1 (gene 5243); test: LTEA_HepaRG_ABCB1: Life Technologies and Expression Analysis (LTEA) Assay for ABC Transporter (ABCB1) using HepaRG (AID 2283460); details: mRNA level, 48 h; actives raise or lower the signal
How it was run: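 Expression of ABCB1 was quantified by qRT-PCR against three housekeeping genes after human HepaRG cultures received test chemicals for 48 hours. Concentrations spanned eight half-log steps topping at 100 uM in 0.5% DMSO; gain or loss of signal was fitted relative to vehicle.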

[16] = read-out: growth arrest and DNA damage 45 (GADD45B), GADD45B (gene 4616); test: LTEA_HepaRG_GADD45B: Life Technologies and Expression Analysis (LTEA) Assay for growth arrest and DNA damage 45 (GADD45B) using HepaRG (AID 2283461); details: mRNA level, 48 h; actives raise or lower the signal
How it was run: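 HepaRG, ~100,000 cells/well, 48 h plating; serum-free induction medium; cpd 100 uM top, half-log x8, 0.5% DMSO, duplicate, 48 h; lysis in RLT, RNA isolation, qRT-PCR; norm ACTB/GAPDH/POLR2A; bidirectional fit vs DMSO.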

[17] = read-out: ABC Transporter (ABCC3), ABCC3 (gene 8714); test: LTEA_HepaRG_ABCC3: Life Technologies and Expression Analysis (LTEA) Assay for ABC Transporter (ABCC3) using HepaRG (AID 2283462); details: mRNA level, 48 h; actives raise or lower the signal
How it was run: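 Human HepaRG, 48 h dosing, 8-pt half-log series from 100 uM, 0.5% DMSO vehicle, duplicates. ABCC3 mRNA by TaqMan qRT-PCR, housekeeping-normalized; bidirectional curve fit vs DMSO.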

[18] = read-out: Cytochrome P450 (CYP1A1), CYP1A1 (gene 1543); test: LTEA_HepaRG_CYP1A1: Life Technologies and Expression Analysis (LTEA) Assay for Cytochrome P450 (CYP1A1) using HepaRG (AID 2283454); details: mRNA level, 48 h; actives raise or lower the signal
How it was run: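 HepaRG, 48 h post-plating switched to serum-free induction medium; 8-pt conc-response (top 100 uM, half-log, 0.5% DMSO), duplicates, 48 h. Lysis in RLT, TaqMan qRT-PCR for CYP1A1; gain or loss vs DMSO.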

Measured: AC50

Fatty acid synthase (Homo sapiens), sequence (P49327 whole entry, looked up): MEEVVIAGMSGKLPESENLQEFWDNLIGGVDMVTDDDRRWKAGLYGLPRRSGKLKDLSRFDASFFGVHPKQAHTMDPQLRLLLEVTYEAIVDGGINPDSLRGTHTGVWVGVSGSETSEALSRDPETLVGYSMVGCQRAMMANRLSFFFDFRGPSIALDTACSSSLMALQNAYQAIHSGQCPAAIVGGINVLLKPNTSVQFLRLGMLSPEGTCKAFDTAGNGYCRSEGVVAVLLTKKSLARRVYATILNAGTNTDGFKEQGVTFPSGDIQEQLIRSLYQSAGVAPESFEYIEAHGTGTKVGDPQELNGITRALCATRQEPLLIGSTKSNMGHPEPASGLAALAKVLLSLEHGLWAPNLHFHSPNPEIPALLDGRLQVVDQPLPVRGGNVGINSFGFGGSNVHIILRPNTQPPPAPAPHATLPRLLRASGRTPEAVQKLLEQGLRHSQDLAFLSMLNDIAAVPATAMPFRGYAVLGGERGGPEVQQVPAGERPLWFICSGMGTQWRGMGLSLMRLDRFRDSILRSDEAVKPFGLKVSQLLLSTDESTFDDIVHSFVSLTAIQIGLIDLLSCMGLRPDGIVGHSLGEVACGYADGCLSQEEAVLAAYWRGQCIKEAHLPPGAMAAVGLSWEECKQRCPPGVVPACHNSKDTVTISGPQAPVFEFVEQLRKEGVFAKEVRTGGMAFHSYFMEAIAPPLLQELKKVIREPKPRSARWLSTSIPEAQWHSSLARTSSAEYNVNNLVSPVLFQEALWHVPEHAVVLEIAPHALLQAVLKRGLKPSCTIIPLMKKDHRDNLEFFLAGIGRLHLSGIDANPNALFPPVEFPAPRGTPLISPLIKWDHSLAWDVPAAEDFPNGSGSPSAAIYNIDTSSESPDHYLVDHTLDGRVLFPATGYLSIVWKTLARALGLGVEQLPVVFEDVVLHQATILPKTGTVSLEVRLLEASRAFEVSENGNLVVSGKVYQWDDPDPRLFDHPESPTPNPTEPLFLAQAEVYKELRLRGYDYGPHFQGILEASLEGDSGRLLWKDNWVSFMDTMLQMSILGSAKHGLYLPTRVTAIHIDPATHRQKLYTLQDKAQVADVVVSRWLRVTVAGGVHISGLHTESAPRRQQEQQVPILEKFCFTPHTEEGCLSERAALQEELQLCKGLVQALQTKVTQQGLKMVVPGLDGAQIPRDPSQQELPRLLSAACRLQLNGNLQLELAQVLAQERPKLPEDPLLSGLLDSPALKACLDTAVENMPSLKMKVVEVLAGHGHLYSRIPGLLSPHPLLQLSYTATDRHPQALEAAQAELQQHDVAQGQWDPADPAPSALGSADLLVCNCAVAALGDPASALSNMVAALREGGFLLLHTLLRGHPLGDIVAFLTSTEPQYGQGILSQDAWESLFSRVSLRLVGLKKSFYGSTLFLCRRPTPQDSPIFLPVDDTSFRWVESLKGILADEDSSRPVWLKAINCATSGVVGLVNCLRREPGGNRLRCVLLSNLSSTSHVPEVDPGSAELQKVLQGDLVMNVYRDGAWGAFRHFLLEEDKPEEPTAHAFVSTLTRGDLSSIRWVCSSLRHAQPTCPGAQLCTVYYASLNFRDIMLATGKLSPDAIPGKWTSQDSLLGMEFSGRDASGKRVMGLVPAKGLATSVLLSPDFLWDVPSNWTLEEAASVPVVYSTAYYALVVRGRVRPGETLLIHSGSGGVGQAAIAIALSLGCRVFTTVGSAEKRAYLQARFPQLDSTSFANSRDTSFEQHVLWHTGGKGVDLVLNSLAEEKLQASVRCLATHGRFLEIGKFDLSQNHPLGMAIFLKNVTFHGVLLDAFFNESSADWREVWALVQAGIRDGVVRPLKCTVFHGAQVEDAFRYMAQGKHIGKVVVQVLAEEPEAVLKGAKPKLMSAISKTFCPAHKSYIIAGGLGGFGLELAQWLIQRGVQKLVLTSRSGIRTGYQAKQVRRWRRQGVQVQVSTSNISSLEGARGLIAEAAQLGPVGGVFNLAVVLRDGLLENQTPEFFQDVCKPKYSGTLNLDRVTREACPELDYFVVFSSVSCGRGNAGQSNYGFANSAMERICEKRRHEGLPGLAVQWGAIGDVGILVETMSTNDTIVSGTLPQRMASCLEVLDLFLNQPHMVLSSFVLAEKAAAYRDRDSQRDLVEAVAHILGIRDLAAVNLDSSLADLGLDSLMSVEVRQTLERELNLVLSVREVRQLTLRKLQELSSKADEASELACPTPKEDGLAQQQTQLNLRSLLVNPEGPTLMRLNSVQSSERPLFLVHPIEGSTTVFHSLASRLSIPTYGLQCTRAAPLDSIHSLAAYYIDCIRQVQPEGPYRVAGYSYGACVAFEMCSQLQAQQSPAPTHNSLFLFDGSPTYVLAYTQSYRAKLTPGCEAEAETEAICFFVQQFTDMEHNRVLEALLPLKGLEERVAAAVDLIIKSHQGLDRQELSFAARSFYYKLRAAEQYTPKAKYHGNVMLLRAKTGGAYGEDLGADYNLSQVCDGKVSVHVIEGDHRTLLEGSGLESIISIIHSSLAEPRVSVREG

CCCCCCCCCCCCCCO
inactive: [1] | [2] | [3] | [4] | [5] | [6] | [7] | [8] | [9] | [10] | [11] | [12] | [13] | [14] | [15] | [16] | [17]

OCCNCCO
inactive: [4] | [6] | [7] | [8] | [10] | [18] | [11] | [12] | [13] | [14] | [15] | [16] | [17]
active: [5] 9.92 µM | [9] 50 µM

CCCCCCOC(=O)CC(CC(=O)OCCCCCC)(OC(=O)CCC)C(=O)OCCCCCC
inactive: [4] | [5] | [6] | [7] | [8] | [9] | [10] | [11] | [12] | [13] | [14] | [15] | [16] | [17]

CC(C)CCCCCCOC(=O)C1CCCCC1C(=O)OCCCCCCC(C)C (centres undefined)
inactive: [4] | [5] | [6] | [7] | [8] | [9] | [10] | [11] | [12] | [14] | [15] | [16] | [17]
active: [13] 0.00316 µM

O=C(NO)C1(NS(=O)(=O)c2ccc(Oc3ccc(F)cc3)cc2)CCOCC1
active: [7] 85.1 µM | [9] 85.5 µM | [10] 76.5 µM | [17] 80.1 µM
inactive: [4] | [6] | [8] | [18] | [11] | [12] | [13] | [14] | [15] | [16]
